# A number with no mark means an inactive call. Records with an inconclusive call do not appear. Entries that show only a call come without a potency. Active and inactive are the calls of the source. Unless noted, the call rests on the fitted dose curve; in most records, active means well fitted curve in the direction sought with a large enough effect in the repeat runs; inconclusive means weak or mixed curves; inactive means no such curve, though single readings can be large; an effect the other way counts as inactive or inconclusive.
# Tests used:
# [1] = qHTS assay for small molecule agonists of the p53 signaling pathway (AID 651631; calls by dose curve; further: nearly all actives have a fitted effect of over 15% in size; further: potency means the concentration at half of the fitted maximal effect); conditions: HCT-116 p53RE-bla reporter, beta-lactamase FRET ratio, 16 h; series mostly up to 73.3 µM
# Procedure, shortened: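 p53RE-bla HCT-116 cells; compounds 16 h, 37 °C; LiveBLAzer B/G FRET substrate 2 h RT; fluorescence intensity read-out, qHTS format.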
# [2] = qHTS assay for small molecules that induce genotoxicity in human embryonic kidney cells expressing luciferase-tagged ATAD5 (AID 651632); conditions: HEK293T ATAD5-luciferase induction, 16 h; series mostly up to 83.3 µM; further: nearly all actives have a fitted effect of over 15% in size; further: potency means the concentration at half of the fitted maximal effect
# Procedure, shortened: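 Increased luciferase signal from ATAD5-tagged reporter cells indicates DNA-damage-driven ATAD5 induction. HEK293T cells are treated for 16 hr at 37C before detection with Amplite.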
# [3] = qHTS assay for small molecule agonists of the p53 signaling pathway - cell viability (AID 651633; calls by dose curve; further: nearly all actives have a fitted effect of over 30% in size; further: potency means the concentration at half of the fitted maximal effect); conditions: p53RE-bla HCT-116 viability, ATP luminescence, 16 h; series mostly up to 83.3 µM
# Procedure, shortened: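 p53RE-bla cells, seeded at 4,000 per well and rested 5 h at 37 C/5% CO2, received compounds in DMSO for 16 h at 37 C. CellTiter-Glo was then added, and luminescence was read after 30 min at room temperature to gauge cytotoxicity.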
# [4] = qHTS assay for small molecules that induce genotoxicity in human embryonic kidney cells expressing luciferase-tagged ATAD5 - cell viability (AID 651634; calls by dose curve; further: nearly all actives have a fitted effect of over 25% in size; further: potency means the concentration at half of the fitted maximal effect); conditions: HEK293T ATAD5-luc cells viability, CellTiter-Fluor, 15.5 h; series mostly up to 83.3 µM
# Procedure, shortened: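 Cytotoxicity counterscreen in HEK293T cells bearing an ATAD5-luciferase reporter: live-cell protease activity measured by CellTiter-Fluor fluorescence after 15.5 hr compound exposure.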
# [5] = qHTS assay for small molecule disruptors of the mitochondrial membrane potential - cell viability (AID 720634; calls by dose curve;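 further: human HepG2 liver cancer cells; nearly all actives have a fitted effect of over 20% in size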); conditions: HepG2 viability, ATP luminescence (CellTiter-Glo), 1 h; series mostly up to 83.2 µM
# Procedure, shortened: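 After overnight attachment at 37 C, HepG2 cells received compound or DMSO vehicle for 1 hr. Viability is then taken from ATP-driven luminescence following a 30 min room-temperature CellTiter-Glo step.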
# [6] = qHTS assay for small molecule disruptors of the mitochondrial membrane potential (AID 720635); conditions: HepG2 mitochondrial membrane potential, Mito-MPS dye ratio; series mostly up to 83.2 µM; further: potency means the concentration at half of the fitted maximal effect
# Procedure, shortened: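 HepG2 cells (2,000/well) attached overnight at 37C, then took compound for 1 hr at 37C, 5% CO2. Mito-MPS dye was added for 30 min; fluorescence was read at 490/535 nm (monomers) and 540/590 nm (aggregates).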
# [7] = qHTS assay to test for compound auto fluorescence at 590 nm (red) in HepG2 cells (AID 720674); conditions: HepG2 autofluorescence, red 540/590 nm, 1 h; series mostly up to 91.3 µM
# Procedure, shortened: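 Rose Bengal sodium served as the red fluorophore standard. HepG2 monolayers (overnight attachment, MEM with 10% FBS) were exposed to test compounds for 1 hr at 37 C and read at Ex 540/Em 590 nm.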
# [8] = qHTS assay to test for compound auto fluorescence at 535 nm (green) in HepG2 cells (AID 720675); conditions: green autofluorescence 485/535 nm, 1 h; series mostly up to 91.3 µM
# [9] = qHTS assay to test for compound auto fluorescence at 460 nm (blue) in HEK293 cells (AID 720678); conditions: blue autofluorescence 405/460 nm; series mostly up to 91.3 µM
# Procedure, shortened: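 HEK293 cells (2,000/well, medium with 10% dialyzed FBS) attached 4-5 hr, then exposed to compound overnight at 37C, 5% CO2. Blue fluorescence read at 405/460 nm, with triamterene as reference fluorophore.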
# [10] = qHTS assay to test for compound auto fluorescence at 590 nm (red) in HEK293 cells (AID 720679); conditions: red autofluorescence 540/590 nm; series mostly up to 91.3 µM
# Procedure, shortened: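 HEK293 cells (2,000/well, 10% dialyzed FBS) attached 4-5 hr, then dosed with compound or DMSO and incubated overnight at 37C, 5% CO2. Red fluorescence read at 540/590 nm, Rose Bengal sodium as reference fluorophore.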
Compound,Potency [1],Potency [2],Potency [3],Potency [4],outcome [5],Potency [6],outcome [7],outcome [8],Potency [9],outcome [10],"fluorescence, relative to Rose Bengal [7]","fluorescence, % of fluorescein control [8]","fluorescence, % of triamterene [9]","fluorescence, % of fluorescent control [10]"
CC(=O)c1ccc[nH]1,inactive,inactive,inactive,inactive,inactive,inactive,inactive,inactive,inactive,inactive,–,–,–,–
CCN(CC)CCNC(=O)c1cc(Cl)c(N)cc1OC,inactive,inactive,inactive,inactive,inactive,inactive,inactive,inactive,inactive,inactive,–,–,–,–
CC12CC3CC(C)(C1)CC(N)(C3)C2,inactive,inactive,inactive,inactive,inactive,inactive,inactive,inactive,inactive,inactive,–,–,–,–
C[C@@H]1C[C@H]2[C@@H]3CCC4=CC(=O)C=C[C@]4(C)[C@@]3(F)[C@@H](O)C[C@]2(C)[C@@]1(O)C(=O)COP(=O)(O)O,inactive,inactive,inactive,inactive,inactive,inactive,inactive,inactive,inactive,–,–,–,–,–
CN=C(N)NC(=O)Nc1c(C)cccc1C,inactive,inactive,inactive,inactive,inactive,inactive,inactive,inactive,inactive,inactive,–,–,–,–
CC(C)(O)c1coc(S(=O)(=O)NC(=O)Nc2c3c(cc4c2CCC4)CCC3)c1,inactive,inactive,inactive,inactive,inactive,inactive,inactive,inactive,inactive,–,–,–,–,–
CC1CCCC(=O)C1=O (centres undefined),inactive,inactive,inactive,inactive,inactive,inactive,inactive,inactive,inactive,inactive,–,–,–,–
CC(=O)NCCO,inactive,inactive,inactive,inactive,inactive,inactive,inactive,inactive,inactive,–,–,–,–,–
COc1ccc(C(=O)NCc2ccc(OCCN(C)C)cc2)cc1OC,inactive,inactive,inactive,inactive,inactive,inactive,inactive,inactive,inactive,inactive,–,–,–,–
CC(C)(C)S,inactive,inactive,inactive,inactive,inactive,inactive,inactive,inactive,inactive,inactive,–,–,–,–
c1ccc2sc(SSc3nc4ccccc4s3)nc2c1,inactive,inactive,inactive,inactive,inactive,inactive,inactive,inactive,inactive,inactive,–,–,–,–
CC(O)Cn1cnc2c1c(=O)n(C)c(=O)n2C (centres undefined),inactive,inactive,inactive,inactive,inactive,inactive,–,–,–,–,-0.388% [at 18.6 µM],0.0515% [at 18.6 µM],-0.0145% [at 18.6 µM],0.0437% [at 18.6 µM]
CC(C)c1ccc(C#N)cc1,inactive,inactive,inactive,inactive,inactive,inactive,inactive,inactive,inactive,inactive,–,–,–,–
CS(=O)(=O)c1ccc([C@@H](C[C@H]2CCC(=O)C2)C(=O)Nc2cnccn2)cc1Cl,inactive,inactive,inactive,inactive,inactive,inactive,inactive,inactive,inactive,–,–,–,–,–
CC(C)C(O)C(C)(C)CO (centres undefined),inactive,inactive,inactive,inactive,inactive,inactive,inactive,inactive,inactive,inactive,–,–,–,–
Nc1ccc(NC(=O)c2ccc(N)cc2)cc1,inactive,inactive,inactive,inactive,inactive,1.37 µM (active),inactive,inactive,inactive,inactive,–,–,–,–
ClC1=C(Cl)C1(Cl)Cl,inactive,inactive,inactive,inactive,inactive,inactive,inactive,inactive,inactive,inactive,–,–,–,–
O=C(NS(=O)(=O)/C=C/c1ccccc1)c1ccc(F)cc1Cl,21.7 µM (active),15.4 µM (active),inactive,inactive,inactive,68.6 µM (active),inactive,inactive,inactive,–,–,–,–,–
COC(=O)c1sccc1S(N)(=O)=O,inactive,inactive,inactive,inactive,inactive,inactive,inactive,inactive,inactive,inactive,–,–,–,–
Cc1ccc2nc(N)[nH]c(=O)c2c1Sc1ccncc1,2.66 µM (active),inactive,1.88 µM (active),inactive,inactive,inactive,inactive,inactive,inactive,inactive,–,–,–,–
CCO[Si](C)(CCCOCC1CO1)OCC (centres undefined),inactive,inactive,inactive,inactive,inactive,inactive,inactive,inactive,inactive,–,–,–,–,–
C=C(C)C(=O)OCCC(F)(F)C(F)(F)C(F)(F)C(F)(F)C(F)(F)C(F)(F)F,inactive,inactive,inactive,inactive,inactive,inactive,inactive,inactive,inactive,inactive,–,–,–,–
CC(=O)N[C@@H](Cc1ccc(O)cc1)C(=O)O,inactive,inactive,inactive,inactive,inactive,inactive,inactive,inactive,inactive,–,–,–,–,–
O=c1[nH]c2cc(C(F)(F)F)c(N3CCOCC3)cc2n(CP(=O)(O)O)c1=O,inactive,inactive,inactive,inactive,inactive,inactive,inactive,inactive,inactive,–,–,–,–,–
FC(F)(F)C(F)(F)C(F)(F)C(F)(F)CCI,inactive,inactive,inactive,inactive,inactive,inactive,inactive,inactive,inactive,inactive,–,–,–,–

Compound,Potency [1],Potency [2],Potency [3],Potency [4],outcome [5],Potency [6],outcome [7],outcome [8],Potency [9],outcome [10],"fluorescence, relative to Rose Bengal [7]","fluorescence, % of fluorescein control [8]","fluorescence, % of triamterene [9]","fluorescence, % of fluorescent control [10]"
COc1cc(NS(=O)(=O)c2ccc(N)cc2)nc(C)n1,inactive,inactive,inactive,inactive,inactive,inactive,inactive,inactive,inactive,inactive,–,–,–,–
O=C1c2ccccc2C(=O)c2c(O)ccc(O)c21,inactive,inactive,inactive,54.5 µM (active),inactive,3.06 µM (active),inactive,inactive,inactive,–,–,–,–,–
O=C1OC[C@H](Cc2cccc(O)c2)[C@H]1Cc1cccc(O)c1,inactive,inactive,inactive,inactive,inactive,8.24 µM (active),inactive,inactive,inactive,–,–,–,–,–
Nc1ccc(S(=O)(=O)NCc2ccccc2)cc1,inactive,inactive,inactive,inactive,inactive,inactive,inactive,inactive,inactive,inactive,–,–,–,–
CCCCCCCCCCCCCCN(C)C,inactive,inactive,inactive,inactive,inactive,inactive,–,–,–,–,0.132% [at 18.6 µM],0.0291% [at 18.6 µM],-0.142% [at 18.6 µM],–
Nc1ccc(N=Nc2ccc(N)cc2)cc1,inactive,5.44 µM (active),inactive,27.3 µM (active),inactive,6.85 µM (active),inactive,inactive,inactive,inactive,–,–,–,–
Cc1cn([C@H]2C[C@H](F)[C@@H](CO)O2)c(=O)[nH]c1=O,inactive,inactive,inactive,inactive,inactive,inactive,inactive,inactive,inactive,–,–,–,–,–
Cc1cccc(C)c1NC(=O)c1cc(S(N)(=O)=O)c(Cl)cc1O,inactive,inactive,inactive,inactive,inactive,inactive,inactive,inactive,inactive,inactive,–,–,–,–
CC(C)Cc1ccc(CC(=O)O)cc1,inactive,inactive,inactive,inactive,inactive,inactive,inactive,inactive,inactive,inactive,–,–,–,–
CCC(=O)OCc1ccc(OC)cc1,inactive,inactive,inactive,inactive,inactive,inactive,inactive,inactive,inactive,–,–,–,–,–
O=S(=O)(Cl)c1c(Cl)cccc1Cl,inactive,inactive,inactive,inactive,inactive,inactive,inactive,inactive,inactive,–,–,–,–,–
O=NN(CCCl)C(=O)NCCCl,1.19 µM (active),inactive,inactive,inactive,inactive,inactive,inactive,–,inactive,–,–,–,–,–
CCCCCCCCCCCCCCCCCC(=O)OCC(CC)CCCC (centres undefined),inactive,inactive,inactive,inactive,inactive,inactive,inactive,inactive,inactive,inactive,–,–,–,–
CC(=O)OCC(C)C,inactive,inactive,inactive,inactive,inactive,inactive,inactive,–,inactive,inactive,–,–,–,–
C1CCCCC1,inactive,inactive,inactive,inactive,inactive,inactive,inactive,–,inactive,inactive,–,–,–,–
Nc1nc(-c2ccc([N+](=O)[O-])cc2)cs1,inactive,inactive,inactive,inactive,inactive,3.1 µM (active),inactive,–,inactive,inactive,–,–,–,–
CCC1CCC(CCC(=O)O)C1 (centres undefined),inactive,inactive,inactive,inactive,inactive,inactive,inactive,inactive,inactive,inactive,–,–,–,–
CC(C)N(C)C,inactive,inactive,inactive,inactive,inactive,–,inactive,inactive,inactive,–,–,–,–,–
O=P(O)(O)Oc1ccccc1,inactive,inactive,inactive,inactive,inactive,–,inactive,inactive,inactive,–,–,–,–,–
CC[C@H]1OC(=O)[C@H](C)[C@@H](O[C@H]2C[C@@](C)(OC)[C@@H](O)[C@H](C)O2)[C@H](C)[C@@H](O[C@@H]2O[C@H](C)C[C@H](N(C)C)[C@H]2O)[C@](C)(O)C[C@@H](C)C(=O)[C@H](C)[C@@H](O)[C@]1(C)O,inactive,inactive,inactive,inactive,inactive,inactive,inactive,inactive,inactive,inactive,–,–,–,–
CC(C)(O)CCc1ccccc1,inactive,inactive,inactive,inactive,inactive,inactive,inactive,–,inactive,inactive,–,–,–,–
CC1CCc2nccnc21 (centres undefined),inactive,inactive,inactive,inactive,inactive,inactive,inactive,inactive,inactive,inactive,–,–,–,–
C=CC(=O)NC(C)C,inactive,inactive,inactive,inactive,inactive,inactive,inactive,inactive,inactive,inactive,–,–,–,–
CC1C(C)(C)C2=C(C(=O)CCC2)C1(C)C (centres undefined),inactive,inactive,inactive,inactive,inactive,–,inactive,inactive,inactive,–,–,–,–,–
CC(C)(C(=O)c1cccnc1)c1cccnc1,inactive,inactive,inactive,inactive,inactive,inactive,–,–,–,–,-0.433% [at 18.6 µM],-0.0177% [at 18.6 µM],-0.0025% [at 18.6 µM],-0.175% [at 18.6 µM]

# — PubChem BioAssay (Tox21)
